The supplement of paper PMC10981050
Values joined by “and” are separate entries in the source; they are usually repeats but may differ in a detail not shown here. Equal entries are not always repeated.

What was measured:
Experiment in all cases: cell viability relative to vehicle control; higher = less cytotoxic
Settings in all cases: 10 µM
K562 = test system: K562
Outline: (§1)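 Each screen used CRISPR-edited mutant and wild-type clones from four leukaemia lines. Compounds were acoustically dispensed at a single 10 µM dose, and CellTiter-Glo luminescence was read after 48 h with the supernatant first removed. Viability was analysed in Genedata Screener and given as percent of the on-plate vehicle control.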

MARIMO = test system: MARIMO
Outline: as §1

MOLM14 = test system: MOLM14
Outline: as §1

OCI-AML2 = test system: OCI-AML2
Outline: as §1

Row | Compound | cell viability (K562; SRSF2 genotype: SRSF2 P95H/wt) | cell viability (K562; SRSF2 genotype: SRSF2 wt/wt) [%] | cell viability (MARIMO; SRSF2 genotype: SRSF2 P95H/wt) [%] | cell viability (MARIMO; SRSF2 genotype: SRSF2 wt/wt) [%] | cell viability (MOLM14; SRSF2 genotype: SRSF2 P95H/wt) [%] | cell viability (MOLM14; SRSF2 genotype: SRSF2 wt/wt) [%] | cell viability (OCI-AML2; SRSF2 genotype: P95H/wt) [%] | cell viability (OCI-AML2; SRSF2 genotype: wt/wt) [%]
1 | C[C@H](CCC(=O)O)[C@H]1CC[C@H]2[C@@H]3[C@H](O)C[C@@H]4C[C@H](O)CC[C@]4(C)[C@H]3CC[C@]12C [Chenodeoxycholic acid] | 97.4% and 101% | 99.7 | 104 | 108 | 100 | 101 | 98.4 | 106
2 | O=C(O)CCc1ccc(NCc2cccc(Oc3ccccc3)c2)cc1 | 94.2% and 89.7% | 111 | 82.4 | 93.1 | 94.2 | 95.7 | 91 | 92.7
3 | CCOC(=O)C1=C(C)NC(C)=C(C(=O)OC)C1c1cccc(Cl)c1Cl (stereo not given) [Felodipine (Plendil)] | 72.9% and 78.2% | 79.9 | 79.2 | 88.8 | 78.4 | 86.3 | 78.9 | 87.1
4 | CCCCCCCCCCCCCCCC(=O)OC [Methyl palmitate] | 103% and 99.7% | 100 | 99 | 92.7 | 103 | 97.7 | 102 | 98.1
5 | CC[C@H]1OC(=O)[C@@](C)(F)C(=O)[C@H](C)[C@@H](O[C@@H]2O[C@H](C)C[C@H](N(C)C)[C@H]2O)[C@](C)(OC)C[C@@H](C)C(=O)[C@H](C)[C@H]2N(CCCCn3cc(-c4cccc(N)c4)nn3)C(=O)O[C@]12C [Solithromycin] | 91% and 93.4% | 91.2 | 107 | 101 | 89.4 | 94.9 | 94.1 | 93.5
6 | CC1(C)C2CCC1(C)C(O)C2 (single isomer, unassigned; (-)) [(-)-Borneol] | 103% | 106 | 100 | 109 | 101 | 104 | 109 | 106
7 | O=c1c2cc(O)c(O)cc2oc2cc(O)c([C@@H]3O[C@H](CO)[C@@H](O)[C@H](O)[C@H]3O)c(O)c12 [Mangiferin] | 106% and 96.7% | 99.3 | 97.7 | 104 | 103 | 104 | 86.5 | 102
8 | C=CCNC(N)=S [Allylthiourea] | 98.8% and 95.9% | 107 | 108 | 112 | 101 | 104 | 99.8 | 110
9 | COc1cc2c(=O)c(-c3ccc(O)cc3)coc2cc1O [Glycitein] | 97.5% and 92.1% | 102 | 95.4 | 90.8 | 93.7 | 98.1 | 90.3 | 82.3
10 | COC(=O)c1ccc(O)c(O)c1 [Methyl protocatechuate] | 105% | 105 | 90.5 | 101 | 101 | 109 | 117 | 97.9
